# PubChem BioAssay (NCI)
# Compounds without any hit were thinned out: in the full panel of roughly 83,000, 20% have a hit.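 Testing used 96-well plates and a 48-hour single-concentration exposure. Example: -40 means 40% of the starting cells died.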 A number with no mark means an inactive call. Calls of active or inactive are those of the source. Rule for the calls: active = growth percent below 10; inactive = the rest.
# Experiments:
# Assay in all cases: NCI-60 one-dose screen, 48 h (100 = growth as untreated, 0 = no growth, -100 = all killed)
# NCI-H23 lung = settings: 10 µM unless noted
# NCI-H226 lung = settings: 10 µM unless noted
# NCI-H322M lung = settings: 10 µM unless noted
# NCI-H460 lung = settings: 10 µM unless noted
# 786-0 renal = settings: 10 µM unless noted
# COLO 205 colon = settings: 10 µM unless noted
# DU-145 prostate = settings: 10 µM unless noted
# K-562 leukemia = settings: 10 µM unless noted
# MALME-3M melanoma = settings: 10 µM unless noted
# MDA-MB-231 breast = settings: 10 µM unless noted
# RXF 393 renal = settings: 10 µM unless noted
# SF-268 CNS = settings: 10 µM unless noted
# SF-295 CNS = settings: 10 µM unless noted
# SF-539 CNS = settings: 10 µM unless noted
# M14 melanoma = settings: 10 µM unless noted
# HOP-92 NSCLC = settings: 10 µM
# A549/ATCC NSCLC = settings: 10 µM unless noted
# UACC-257 melanoma = settings: 10 µM unless noted
# NCI-H522 lung = settings: 10 µM
Compound,growth (NCI-H23 lung),growth (NCI-H226 lung) [%],growth (NCI-H322M lung) [%],growth (NCI-H460 lung),growth (786-0 renal),growth (COLO 205 colon) [%],growth (DU-145 prostate),growth (K-562 leukemia),growth (MALME-3M melanoma),growth (MDA-MB-231 breast),growth (RXF 393 renal),growth (SF-268 CNS),growth (SF-295 CNS),growth (SF-539 CNS),growth (M14 melanoma),growth (HOP-92 NSCLC) [%],growth (A549/ATCC NSCLC),growth (UACC-257 melanoma),growth (NCI-H522 lung) [%]
CCCCCCCCC(=O)Nc1ccc(O)cc1,92.3%,104,88.1,105%,95.9%,94.9,103%,91.2%,87.7%,92.1%,101%,92%,101%,88.9%,107%,–,–,–,–
CCOC(=O)c1c(C)oc2ncnc(Nc3ccc(NC(=O)Nc4ccc(CC)cc4)cc3)c12,90.7%,104,102,106%,99.8%,–,103%,98%,101%,94.7%,98.3%,103%,109%,89.4%,99.9%,94.3,89.2%,111%,–
CCCCCCCCCCCCCCCCNC(=S)N/N=C/c1ccc(O)cc1O,77.1%,76,95.2,37.1%,73.3%,98,79.2%,70.3%,100%,81%,74.9%,69%,65.5%,110%,61.8%,–,55.1%,85.9%,–
Cc1c([C@H](C(Cl)Cl)[C@H](O)[C@H]2C[C@H](C)C(=O)O2)ccc2c1C(=O)[C@H]1[C@H]2C[C@@H](Br)[C@@]23O[C@@H](CO[C@H]2O)CC13C (stereo partly specified),20.3%,42.9,33.1,–,40.1%,–,-34.9% (active),7.69% (active),77.9%,4.9% (active),15.5%,33%,–,–,33.2%,69.2,-1.06% (active),61.9%,–
C[C@]12CC[C@H]3[C@@H](CC[C@H]4C[C@@H](O)CC[C@@]43C)[C@@H]1CC(=O)C2,99.9%,100,106,103%,107%,101,107%,94.1%,163%,112%,118%,97.9%,–,92.7%,108%,–,100%,104%,–
CCOC(=O)c1c(C)oc2ncnc(Nc3ccc(NC(=O)Nc4cccc(Cl)c4)cc3)c12,64.1%,54.8,83.6,67.2%,79.1%,–,70.8%,67.7%,81.4%,-18.7% (active),63.6%,86.4%,79.6%,16.6%,48.6%,50.7,32.3%,84%,–
CC(C)(CNC1CCCCC1)OC(=O)c1ccccc1,107%,97.8,103,106%,100%,104,104%,94.1%,99.2%,110%,102%,107%,94.1%,108%,102%,–,108%,110%,–
O=c1c2c(c3ccccc3n1-c1ccccc1)NC(=S)NC2c1ccc(Cl)cc1 (stereo unspecified),26.7%,65,45.1,2.25% (active),18.6%,67.2,47.2%,43.1%,39.2%,50.5%,46.3%,43.5%,25.9%,21.2%,29.1%,–,31.7%,44.1%,–
O=C(CBr)OCc1ccc([N+](=O)[O-])o1,97.2%,104,132,91.6%,–,100,108%,111%,107%,101%,94.8%,88.6%,96.5%,103%,–,–,100%,88.5%,–
O=C(NCCCl)Nc1nccnc1OCc1ccc(F)cc1,97.2%,100,104,–,89%,–,114%,99.4%,148%,87.6%,109%,99.2%,99.2%,109%,95.3%,79.4,102%,109%,77.6
CCN(CCO)CCNc1ccc(C)c2sc3cc(OC)ccc3c(=O)c12,79.6%,73.5,76.1,–,66.6%,48.9,72.2%,20.1%,103%,64.2%,71.4%,70.1%,73.7%,77.2%,79.3%,55.8,59.4%,103%,–
CCOc1ccc(Br)cc1/C=C(\C#N)c1ccc([N+](=O)[O-])cc1,87.6%,81.2,77.4,82.2%,86.3%,97.2,80.4%,80.6%,62.2%,61.2%,66.7%,60.9%,76.5%,81.1%,101%,–,–,–,–
O=C1CSC(c2ccccc2Cl)N1c1nnc(-c2ccncc2)o1 (stereo unspecified),85.9%,93.9,105,–,93.6%,–,106%,104%,120%,97.7%,101%,99.5%,–,–,–,95.9,101%,98.2%,–
O=C(Nc1cccc(Cn2c(=O)[nH]c3ccc(Oc4ncccn4)cc3c2=O)c1)c1cccc(F)c1,82.2%,74.1,86.4,–,65.6%,–,80.1%,45.1%,97.2%,74.7%,87.1%,74.1%,81.8%,80.1%,–,60.9,70.2%,67.3%,–
CCCNC(=O)Oc1ccc(/C(=C(/C)Cc2ccc(OC)cc2)c2ccc(OCCN3CCCC3)cc2)cc1,84.1%,90.7,86.5,–,70.7%,10.1,90.1%,-11.5% (active),28.9%,57.6%,70%,72.4%,68.7%,77.8%,-52.9% (active),52.1,71.8%,73.5%,71.8
CC(=O)/C(=C\c1c(-c2ccccc2)[nH]c2ccccc12)S(=O)(=O)c1ccccc1,-19.8% (active),23.2,43.1,2.86% (active),9.85% (active),12,-18.7% (active),-53.4% (active),62.6%,4.14% (active),-28.2% (active),7.87% (active),-41.4% (active),-38.1% (active),5% (active),–,19.6%,-6.16% (active),–
CC(O)CN(CCO)CCN(CCO)CC(C)O (stereo unspecified),111%,99.3,103,109%,94.6%,115,106%,107%,106%,115%,93%,107%,94.2%,94.8%,106%,–,102%,108%,–
O=C(O)c1ccc(Br)nc1,102%,98.4,101,–,100%,105,100%,100%,94.2%,100%,105%,95.4%,96.9%,97.7%,–,94.6,89.6%,88.3%,–
O=C1C(Cl)=C(SC2=NCCN2)C(=O)c2ccccc21,2.92% (active),91.7,99.5,70%,99.2%,111,–,65%,-50.3% (active),56.3%,121%,62.1%,106%,105%,4.35% (active),–,95.2%,36.9%,–
